{"source": "PubChem BioAssay AID1430", "about": "(University of Pittsburgh Molecular Library Screening Center, 2008)", "note": "Screen size: about 220,000 compounds; about 240 (0.11%) were called active. This is one part of a sample in which actives are shown more often than they occur. Unmarked numbers belong to inactive results.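 How the source made its calls: active means inhibition of 50% or more in the single-dose primary screen; inactive means inhibition below 50%.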"}
{"test_system": "hexokinase 1 [Trypanosoma brucei]", "experiment": "Trypanosoma brucei hexokinase 1 inhibitors, primary screen, biochemical, G6PDH-coupled NADH absorbance, MLSCN library (AID 1430)", "conditions": "recombinant TbHK1, G6PDH-coupled NADH A340; at 10 µM; stronger effect = higher value"}
{"smiles": "O=C(CSc1nnc2ccc(-c3ccncc3)nn12)N1CCCCC1", "inhibition": "-7.7%"}
{"smiles": "Cc1ccc(NC(=O)C(=O)NCC2CCN(C(=O)c3cccc([N+](=O)[O-])c3)CC2)cc1", "inhibition": "-4.84%"}
{"smiles": "O=C(Oc1ccccc1Cl)c1ccc(N2CCOCC2)c([N+](=O)[O-])c1", "inhibition": "-7.89%"}
{"smiles": "CN(C)CCCO/N=C(\\c1ccccc1)c1ccncc1", "inhibition": "-6.34%"}
{"smiles": "O=C1/C(=C\\Nc2ccccc2)CCN1c1ncccn1", "inhibition": "-65.9%"}
{"smiles": "Cc1nnsc1S(=O)(=O)Cc1ccccc1Cl", "inhibition": "5.71%"}
{"smiles": "O=C(c1ccc2ccccc2n1)N1CCN(c2ccccc2Cl)CC1", "inhibition": "-6.88%"}
{"smiles": "Cc1onc(C(=O)NCc2ccc(F)cc2)c1[N+](=O)[O-]", "inhibition": "-2.07%"}
{"smiles": "N#C/C(C(=S)Nc1ccccc1)=C1/NN=C(N2CCOCC2)N1c1ccccc1", "inhibition": "-22%"}
{"smiles": "COc1ccc(CN(C)Cc2nc3cc(OC)c(OC)cc3c(=O)[nH]2)c(OC)c1", "inhibition": "1.93%"}
{"smiles": "O=C(/C=C/c1ccccc1)Oc1coc(CSc2ncccn2)cc1=O", "inhibition": "-1.22%"}
{"smiles": "CC(C)[C@H](NC(=O)c1ccc(F)cc1)C(=O)OCC(=O)NC(=O)c1cccn1C", "inhibition": "-0.221%"}
{"smiles": "CC1(C)CC(=O)C=C(NCCCNC2CCCCC2)C1", "inhibition": "58.6% (active)"}
{"smiles": "Cc1cc(Cl)ccc1OCCCC(=O)NCc1ccncc1", "inhibition": "3.38%"}
{"smiles": "Cc1ccc(C)c(Cn2nnc3c(=O)[nH]c(C(=O)Nc4ccc(F)cc4)nc32)c1", "inhibition": "1.66%"}
{"smiles": "O=C(/C=C\\c1ccc2c(c1)OCO2)NC1(C(=O)Nc2ccc3c(c2)OCCO3)CCCCC1", "inhibition": "-15.6%"}
{"smiles": "COc1ccc(CC(=O)NCc2nnc(SCC(=O)Nc3nccs3)n2C)cc1", "inhibition": "-2.5%"}
{"smiles": "O=C(Nc1ccccc1)c1cc2ccccc2[nH]1", "inhibition": "-8.21%"}
{"smiles": "Cc1ccccc1C(=O)NNC(=O)CN1C(=O)c2ccccc2C1=O", "inhibition": "0.726%"}
{"smiles": "CCNC(=O)CC1C(=O)N(c2ccc(F)cc2)C(=O)N1Cc1cccs1", "note": "(stereo not drawn)", "inhibition": "-6.58%"}
{"smiles": "NC(=O)c1ccccc1N=Cc1ccc2ccccc2c1", "inhibition": "27.1%"}
{"smiles": "COc1ccccc1NC(=O)CC(NCCN(C)C)C(=O)O", "note": "(stereo not drawn)", "inhibition": "-1.3%"}
{"smiles": "COc1cc(Cl)c(C)cc1NC(=O)[C@@H]1CCCN1C(=O)c1cccs1", "inhibition": "-2.99%"}
{"smiles": "CC(=O)Nc1ccc(Nc2c([N+](=O)[O-])cc(S(C)(=O)=O)cc2[N+](=O)[O-])cc1", "inhibition": "-2.68%"}
{"smiles": "CCOCCCNC(=O)C(NC(=O)c1ccccc1O)c1ccccc1", "note": "(stereo not drawn)", "inhibition": "-9.74%"}
{"smiles": "CC(C)(C)c1ccc(C(=O)NCc2nnc(SCC(=O)N3CCCc4ccccc43)n2-c2ccccc2)cc1", "inhibition": "-3.07%"}
{"smiles": "COc1ccc(OC)c(NC(=O)N[C@H](Cc2ccccc2)C(=O)NN)c1", "inhibition": "-2.36%"}
{"smiles": "CCOc1cnc(-c2c(-c3ccccc3Cl)noc2C)o1", "inhibition": "-3.33%"}
